Sa growth 42C: S. aureus growth inhibition at 42 and 30 °C, primary screen, LtaS inhibitor project, RN4220, two temperatures. OD600, 20 h, 42 °C; hits give low values. relative growth, % (no concentration beside the values). 0.53% of 170,000 active;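 active = relative growth at most 50% at the other temperature and 20+ points below 30 °C, or under 10% at both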
S aureus helic: inhibitors of S. aureus replicative helicase, primary screen, biochemical, fluorescence unwinding readout | purified S. aureus helicase, fluorescence unwinding assay | 0.05% of 120,000 active | inhibition, % (concentration not given with the values) | replicative DNA helicase (DnaC/DnaB), Staphylococcus aureus | AID 485395, 2010; in the data active = inhibition above about 25%, passing the limit was not always enough;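 also: 0% = mean of negative control wells and 100% = mean of positive control wells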
* marks the source's active call; other numbers are inactive results; · = no result given. This excerpt belongs to a sample that is enriched for hits.

SMILES | Sa growth 42C | S aureus helic
COCc1nnc(NC(=O)c2ccc(S(=O)(=O)N(C)C3CCCCC3)cc2)o1 | 8.5* | -3
CCCCn1c(SCCO)nc2c(c1=O)C1(CCCC1)Cc1ccccc1-2 | 85 | -10
CCCn1cnc2cc(NCc3ccncc3)ccc21 | 79 | 10
Cc1cc(C)n(-c2ncc(S(=O)(=O)C(C)(C)C)c(N)n2)n1 | 94 | 2
CCC(=O)Nc1nc2ccccc2s1 | 90 | -14
CCC1CCc2[nH]c(=S)c(C#N)c(C(F)(F)F)c2C1 (stereo not given) | 8.0* | 16
CCC(C)Cn1c(CO)nc2ccccc21 (stereo not given) | · | 9
FC(F)(F)c1cccc(Nc2nc3nonc3nc2Nc2ccc(Cl)cc2)c1 | 43 | ·
O=C(Nc1ccc(Cl)cc1)Oc1ccccc1N1CCSCC1 | 117 | ·
CC(C)NC(=O)c1cccn2c(=O)c3c4c(sc3nc12)CCCC4 | 95 | 15
COc1ccc(-c2cn3c(n2)CCC3)cc1 | 97 | -14
COc1cc(C2c3c(-c4cc(C)ccc4O)n[nH]c3C(=O)N2Cc2ccco2)cc(OC)c1OC (stereo not given) | 107 | ·
Cc1ccc2[nH]c(C)cc(=S)c2c1 | 5.8* | 1
Cc1noc(C)c1NC(=O)Nc1cc(C(F)(F)F)cc(C(F)(F)F)c1 | 5.2* | -41
Cc1ccc(-c2cc(C(=O)Oc3ccc(C#N)cc3)no2)cc1C | 99 | ·
C[N+](C)(CCOc1ccccc1)Cc1ccccc1 | 92 | ·
CC1CCCN(CC(=O)O)C1 (stereo not given) | 100 | -6
Cc1nn(-c2nc3ccccc3[nH]2)c(N)c1-c1ccccc1 | 85 | -13
Nc1ccccc1N1CCCC1 | 2.8* | 11
O=C(CCn1ccnc1)OCc1ccccc1 | 106 | 17
COc1ccc(NC(=O)CN(C)Cc2ccccc2)cc1 | 99 | -3
COc1ccccc1CNc1nc(-c2cccnc2)nn1C(=O)c1cccnc1 | 82 | -2
Clc1nnc(-c2ccccc2)c(-c2ccccc2)n1 | -0.6* | ·
O=c1c2c(nc3c(-c4ccccc4)c[nH]n13)CCC2 | 0.1* | 18
CCn1nnc2cc(C(=O)Nc3ccc4c(c3)CCC4)ccc21 | 83 | -21
SMILES | Sa growth 42C | S aureus helic
CCOc1cccc(C2c3c(-c4cc(C)ccc4O)n[nH]c3C(=O)N2Cc2ccco2)c1 (stereo not given) | 35* | ·
O=C(Cc1ccc(F)cc1)N1CCC(c2nc3c(nnn3Cc3ccc(F)cc3)c(=O)[nH]2)CC1 | 57 | ·
Cc1[nH]n2c(=O)cc(-c3ccc(Cl)cc3)nc2c1-c1ccccc1 | -0.5* | ·
CC1Cc2ccccc2N1C(=O)CSc1nc2ccccc2[nH]1 (stereo not given) | 114 | 18
N#CC(C#N)=NNc1ccc(SC(F)F)cc1 | 0.9* | 30
O=C(Cc1ccc(F)cc1)N1CCC(c2nc3c(nnn3Cc3ccc(Cl)cc3)c(=O)[nH]2)CC1 | 6.4* | ·
Cc1ccc(Cc2cn3cc(-c4ccc(F)cc4)nc3s2)cc1 | 96 | ·
Cc1nn(CC(=O)NC2CCCCCC2)c2ccccc12 | 99 | ·
CC(=O)Oc1ccccc1C(=O)Nc1ccc(OC(F)F)cc1 | 4.2* | -19
CCCCS(=O)c1sc2nc(-c3cccs3)cc(-c3ccccc3)c2c1N (stereo not given) | 12* | 8
CC(=O)NCCC(=O)N1CCc2ccccc21 | 85 | -10
CC[C@H]1OC(=O)[C@H](C)C(=O)[C@H](C)[C@@H](O[C@@H]2O[C@H](C)C[C@H](N(C)C)[C@H]2O)[C@](C)(OC)C[C@@H](C)C(=O)[C@H](C)[C@@H]2N(CCCCn3cnc(-c4cccnc4)c3)C(=O)O[C@@]21C | 93 | ·
CC(NC(=O)Cc1ccccc1)C(c1ccccc1)N1CCOCC1 (stereo not given) | 100 | 5
Cc1ccccc1OCc1nnc(-c2ccccc2)o1 | 92 | 0
CC1CN(C2CC(O)C(CO)O2)C(=O)NC1=O (stereo not given) | 100 | 0
O=C(CN1C(=O)c2ccccc2C1=O)Oc1cccc2cccnc12 | 0.8* | 15
Cc1cccc(C(=O)Nc2cc3c(cc2C)n(C)c(=O)n3C)c1 | 80 | ·
CCOc1nc(C)c(/C=C/C(=O)O)c(OCC)n1 | 111 | 7
Cc1ccc(CS(=O)(=O)c2ncc(Cl)c(C(=O)Nc3nnc(C(C)C)s3)n2)cc1 | 5.6* | ·
CN(C(=O)CSc1nc(N)c(NC(=O)c2ccccc2)c(=O)[nH]1)c1ccccc1 | 93 | 6
C1=C(C23CC4CC(CC(C4)C2)C3)SC2=NCCN12 | 94 | 9
COc1ccc(CNC(=O)C2=Cc3ccccc3OC2)cc1 | 93 | -8
O=C1N=c2ccccc2=C1c1c(O)[nH]c2ccc(Cl)cc12 | 49* | -7
CCCOc1ccc(CC(=O)NC(C)CC)cc1OC (stereo not given) | 109 | 6
NC(=NCCc1c[nH]c2ccccc12)NC(=O)c1ccccc1 | 99 | 12
SMILES | Sa growth 42C | S aureus helic
COc1cccc(-c2nnc(NC(=O)c3ccc(S(=O)(=O)N4CCCCC4C)cc3)o2)c1 (stereo not given) | 2.4* | 4
CCn1cc(C(=O)O)c(=O)c2cc(F)c(N3CCN(C(=S)Nc4ccc5c(c4)OCO5)CC3)cc21 | 0.2* | 18
O=C(Nc1ccc(Cl)cc1)Nc1nc(CC(=O)N2CCN(C(=O)c3ccco3)CC2)cs1 | 85 | 5
CCS(=O)(=O)c1ncc(Cl)c(C(=O)NCc2ccccc2)n1 | 66 | ·
CC(C)(CNC(=O)Nc1ccc(Cl)c(Cl)c1)N1CCOCC1 | -0.6* | 12
CCN(C(=O)Cc1c(C(=O)O)[nH]c2ccc(Cl)cc12)c1ccc(C)c(C)c1 | 80 | 6
COc1cccc(C(CC(=O)c2ccc(Cl)cc2)C(C#N)C#N)c1 (stereo not given) | 51 | 2
CCCn1cnc2cc(NCc3ccc(Cl)cc3Cl)ccc21 | 0.5* | 3
CCOC(=O)c1sc2nc(CN3CCCCC3)nc(N3CCCC3)c2c1C | 98 | -10
N#Cc1c(N2CCOCC2)nc(N2CCOCC2)c2c1CCN(Cc1ccccc1)C2 | 80 | 5
O=C(OCCn1ccnc1)c1ccc(-c2ccccc2)cc1 | 3.0* | 9
c1ccc2c(c1)oc1c(NCC3CCCCC3)ncnc12 | 33 | 9
CC1(C)S[C@@H]2[C@H](NC(=O)C(C(=O)O)c3ccccc3)C(=O)N2[C@H]1C(=O)O (stereo not given in full) | 0.0* | ·
CCNC(=O)Nc1nc2ccccc2s1 | 115 | -15
O=c1oc2ccccc2c(O)c1C=Nc1ccccc1 | 95 | 9
CCc1ccccc1NS(=O)(=O)c1ccc2[nH]cc(C(=O)NCc3cccnc3)c(=O)c2c1 | 124 | 15
O=C(Cc1ccccc1)Oc1cccc2cccnc12 | · | 21
CS(=O)(=O)N1CCN(c2ccc(NC(=O)CSc3nnc(Cc4ccccc4)o3)cc2)CC1 | 95 | 12
Cc1c(C)c(C)c(C#CCO)c(C)c1C | 3.2* | -13
Cc1c2oc3c(C)ccc(C(=O)N[C@@H]4C(=O)N[C@H](C(C)C)C(=O)N5CCC[C@H]5C(=O)N(C)CC(=O)N(C)[C@@H](C(C)C)C(=O)O[C@@H]4C)c3nc-2c(C(=O)N[C@@H]2C(=O)N[C@H](C(C)C)C(=O)N3CCC[C@H]3C(=O)N(C)CC(=O)N(C)[C@@H](C(C)C)C(=O)O[C@@H]2C)c(N)c1=O | -0.6* | ·
Nc1ccccc1NCCO | 88 | -22
CS(=O)(=O)c1ccc(C(O)[C@H](CF)NC(=O)C(Cl)Cl)cc1 (stereo not given in full) | -0.8* | ·

Screening data: PubChem BioAssay, ICCB-Longwood Screening Facility, Harvard Medical School
